Compounds with a hit are over-represented: about 11% of the library has one in this group of screens.
OTUD3 inh: blocks human OTUD3 ubiquitin-rhodamine cleavage | purified OTUD3, Ub-rhodamine fluorescence, 2 h | inhibition, % at 25 µM | hit rate 0.7% among 47,000 | AID 1645858
USP30 block: blocks human USP30 ubiquitin-rhodamine cleavage | hit rate 5.3% among 47,000 | purified USP30, Ub-rhodamine cleavage fluorescence | Q70CQ3 | inhibition, % at 25 µM
USP28 block: blocks human USP28 ubiquitin-rhodamine cleavage | purified USP28, Ub-rhodamine cleavage fluorescence, 30 min | AID 1645857 | inhibition, % at 25 µM | hit rate 3% among 47,000
USP17 inh: inhibitors of human USP17 deubiquitinase. purified USP17, Ub-rhodamine cleavage fluorescence, 3 h. inhibition, % at 50 µM. hit rate 6.5% among 47,000. AID 1645855
Target sequence (A8MUK1 whole entry, looked up): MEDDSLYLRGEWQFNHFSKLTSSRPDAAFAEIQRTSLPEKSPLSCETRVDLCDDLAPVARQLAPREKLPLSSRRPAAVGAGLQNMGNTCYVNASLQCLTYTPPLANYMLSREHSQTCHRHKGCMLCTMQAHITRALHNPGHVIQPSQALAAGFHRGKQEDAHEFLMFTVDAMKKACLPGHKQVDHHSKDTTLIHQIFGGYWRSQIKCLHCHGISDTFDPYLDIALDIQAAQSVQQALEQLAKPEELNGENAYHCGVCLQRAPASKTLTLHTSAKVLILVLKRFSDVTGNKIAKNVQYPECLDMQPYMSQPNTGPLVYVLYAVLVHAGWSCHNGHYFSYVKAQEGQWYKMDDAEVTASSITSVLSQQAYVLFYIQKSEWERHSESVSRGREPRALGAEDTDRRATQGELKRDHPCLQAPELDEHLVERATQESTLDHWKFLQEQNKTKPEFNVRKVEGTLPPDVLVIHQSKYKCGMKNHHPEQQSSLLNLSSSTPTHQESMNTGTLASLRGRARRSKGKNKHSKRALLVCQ
Large screens that a line does not name were inactive. No stated cut-off is given here; in the data, active means inhibition above about 30%; inactive means the rest.

CN(C)c1nc(NCc2ccccc2)nc(Oc2ccc(=O)[nH]n2)n1	USP30 block 31, USP28 block 33
CCCOC(=O)c1ccc(NC(=O)c2cccc(S(=O)(=O)N(C)c3ccc(OC)cc3)c2)cc1	none
O=C(CCNS(=O)(=O)c1ccc(Cl)cc1)N1CC[C@@]2(O)CCCC[C@H]2C1	none
CC(C)C1Cc2c(sc3nc(SCC(=O)Nc4cccc5ccccc45)nc(N)c23)CO1 (centres undefined)	USP17 inh 52
CC1CCN(S(=O)(=O)N2CCCC(C(=O)NCc3ccccc3)C2)CC1 (centres undefined)	USP30 block 36.0
CC[C@@]1([C@@H]2O[C@@H]([C@H]3O[C@@](O)(CO)[C@H](C)C[C@@H]3C)C[C@@H]2C)CC[C@H]([C@]2(C)CCC3(C[C@H](O)[C@@H](C)[C@@H]([C@@H](C)[C@H](OC)[C@H](C)C(=O)O)O3)O2)O1 (some centres undefined)	none
Cc1ccc(NC(=O)CC(C)CC(=O)Nc2ccc(C(C)C)cc2)cc1Cl (centres undefined)	none (no result: USP17 inh)
Cc1ccc(-c2cc(=O)n(CC(=O)Nc3ccc(C(C)C)cc3)cn2)cc1	USP30 block 48, USP17 inh 38
Cc1cc(C)n(-c2ccnc(N3CCC(C(=O)NC4CCCC4)CC3)n2)n1	none
Cc1cccc(-n2nc(C)c3c2NC(=O)CC3C(=O)c2ccc3c(c2)OCCO3)c1 (centres undefined)	none
N#Cc1ccccc1CSc1nnc2c3ccccc3nc(-c3ccco3)n12	none
O=C(CSc1nc2scc(-c3ccco3)c2c(=O)n1-c1ccccc1)Nc1nsc(-c2ccccc2)n1	USP28 block 37
Fc1ccc(-c2cnc(NCc3ccc(Cl)cc3)nc2)cc1	none
COc1ccc(NS(=O)(=O)c2ccc3oc(SCC(=O)N(C)C4CCS(=O)(=O)C4)nc3c2)cc1 (centres undefined)	none (no result: USP30 block, USP28 block)
CCc1cccc(NC(=O)Cn2c(=O)n(Cc3ccncc3)c(=O)c3ncccc32)c1	none
O=C(CSc1cn(Cc2ccccc2)c2ccccc12)Nc1ccc2c(c1)OCCO2	USP30 block 48, USP28 block 60 (no result: USP17 inh)
Cc1ccc(C)c(N2CCn3c2nc2c3c(=O)[nH]c(=O)n2C)c1	none
CC(C)c1ccc(CNC(=O)c2nc3ccccc3[nH]2)cc1	USP17 inh 50
Cc1ccc(NC(=O)c2ccc3c(c2)N(S(C)(=O)=O)CC3)cc1	USP28 block 49.5, USP17 inh 50.7
COc1ccc(-c2cn3c4c(=O)n(C)c(=O)n(C)c4nc3n2CCc2ccccc2)cc1OC	none
Clc1ccc(-c2noc(-c3cnccn3)n2)cc1	USP30 block 31
O=C1CCCc2cc(S(=O)(=O)N3CCCC3C(=O)N3CCOCC3)ccc2N1 (centres undefined)	none
OCC1CSC(c2ccccc2O)=N1 (centres undefined)	USP17 inh 30
O=C(NC1CCCCC1)C(c1ccc(Cl)cc1)N(C(=O)c1cnccn1)c1ccc2c(c1)OCO2 (centres undefined)	USP17 inh 43
COc1ccc(CN(C(=O)c2cc(-c3ccc(C)cc3)on2)C2CCS(=O)(=O)C2)cc1 (centres undefined)	USP30 block 50
COc1ccc(NC(=O)C2CCCN(S(=O)(=O)N3CCC(C)CC3)C2)cc1 (centres undefined)	USP17 inh 38.4
COc1cccc(NC(=O)c2cnc3c(c2)c(=O)n(C)c(=O)n3C)c1	USP30 block 71, USP28 block 41
CC12CCN(C(=O)C3CCCC3)CCN1C(=O)N(Cc1ccccn1)C2=O (centres undefined)	none
Cc1ccc(-c2nc3ncccc3o2)cc1NC(=O)COc1ccc([N+](=O)[O-])cc1	USP17 inh 40.5
COc1ccc(Cn2c(=O)sc3ccccc3c2=O)cc1	USP28 block 44.4
CCC(=O)Nc1nc2ccc(NC(=O)Cc3ccc(OC)c(OC)c3)cc2s1	USP17 inh 35.6
COc1cc(CNc2nn[nH]n2)cc(Cl)c1OCc1ccccc1	none (no result: USP30 block, USP28 block)
Cc1ccc(S(=O)(=O)N2CCc3ccc(NC(=O)Nc4cccc(C)c4)cc32)cc1	none
O=C(NCc1ccc(N2CCOCC2)nc1)c1ccc(F)c(F)c1	none
COc1ccc(-c2ccc(C#N)c(SCc3cc4c(cc3Cl)OCO4)n2)cc1	USP17 inh 43
Clc1ccc2nc(COc3ccccc3Cc3ccccc3)[nH]c2c1	USP17 inh 30.7
O=C(COC(=O)Cn1cnc2ccccc21)Nc1ccc2c(c1)OCCO2	USP28 block 56
NC(=O)C1CCN(C(=O)c2nnn(-c3ccc(OC(F)(F)F)cc3)n2)CC1	none
COc1ccc(C(=O)N2CCCCC2c2ccn3nc(C)cc3n2)cn1 (centres undefined)	none (no result: USP30 block, USP28 block)
Cc1ccc(N(CC(=O)N2CCCc3ccccc32)S(=O)(=O)c2ccc3c(c2)OCCO3)cc1	USP30 block 32
O=C(Cn1c(=O)n(CC2CCC(C(=O)NC3CCCC3)CC2)c(=O)c2ccccc21)NCc1ccco1 (centres undefined)	OTUD3 inh 58, USP30 block 39, USP28 block 50, USP17 inh 54
Cc1cccc(CNC(=O)Cn2cnc3c(c(C)c(C)n3-c3ccccc3)c2=O)c1	none
CCC(=O)Nc1ccccc1-c1nc2ccccc2n(CC(=O)Nc2cc(OC)ccc2OC)c1=O	USP30 block 85, USP28 block 40, USP17 inh 45
CCc1ccc(C2c3c(oc4ccccc4c3=O)C(=O)N2c2nncs2)cc1 (centres undefined)	USP17 inh 51.1
CCOc1ccc2c(c1)c(=O)c(C(=O)c1ccc(C)cc1)cn2CC(=O)Nc1ccc(OC)c(OC)c1	OTUD3 inh 36, USP30 block 70, USP28 block 40, USP17 inh 36
Cn1cc(-c2ccnc3ccccc23)cn1	none (no result: USP17 inh)
Cc1ccc(OCCNC(=O)c2cc(=O)[nH]c3ccccc23)cc1	USP17 inh 43
c1ccc(Oc2ccc(Nc3ncnc4sc5c(c34)CCC5)cc2)cc1	none
Nc1ncnc(N2CC(=O)N(CCc3ccccc3)C(=O)C2)c1[N+](=O)[O-]	none
C=C(C)[C@@H]1CC[C@]2(C(=O)O)CC[C@]3(C)[C@H](CC[C@@H]4[C@@]5(C)CC[C@H](O)C(C)(C)[C@@H]5CC[C@]43C)[C@@H]12	USP17 inh 31
Cc1nc2nc(N(C)S(=O)(=O)c3ccccc3)nn2c(C)c1Cl	none
O=C(c1nccc2ccccc12)N1CCCC(c2ccc3cn[nH]c3n2)C1 (centres undefined)	none
CCN1CCN(c2ncc(-c3cc(=O)[nH]c(N4CCc5ccccc54)n3)c(C)n2)CC1	none
Cc1ccc(F)cc1N1C(=O)CSCC1=O	none (no result: USP17 inh)
Oc1ccc2ccccc2c1CN1CCN(c2ncccn2)CC1	USP17 inh 36 (no result: USP30 block, USP28 block)
Cc1cc(C)c2cc(CN(C(=O)Nc3ccc(Cl)cc3)C3CCCC3)c(=O)[nH]c2c1	USP30 block 36
O=C(Nc1cccc(Cl)c1)N1CCC(c2cc(-c3ccco3)n[nH]2)CC1	OTUD3 inh 33, USP28 block 39, USP17 inh 64
CCn1c(NC(=O)c2cccnc2N2CCCC2)nc2ccccc21	none
Cn1ccc2cc(S(=O)(=O)N3CCCC(C(=O)N4CCC5(CC4)OCCO5)C3)ccc21 (centres undefined)	none
Cc1oc2c(c1C(=O)NCc1ccccn1)CN(Cc1ccc(F)cc1)CC2	none
COc1ccc(NC(=O)CN2C(=O)NC3(CCC(C(C)(C)C)CC3)C2=O)cc1Cl (centres undefined)	none
CCn1c(CCNC(=O)c2ccc(Cl)cc2)nc2cccnc21	none
CCCCNC(=O)c1cccc(Nc2cc(C)nc3nc(-c4cccnc4)nn23)c1	USP30 block 38, USP17 inh 32
